Results reported in PubChem BioAssay (NCATS).
Records with an inconclusive call do not appear. A call without a number means that no potency is given here. Active and inactive are the calls of the source. Unless noted, calls come from the whole dose curve; as a rule, active = well fitted curve in the direction sought with a large enough effect; inconclusive = small, poorly fitted or top-dose-only effect, or another doubt; inactive = no such curve, though single readings can be large; an effect the other way counts as inactive or inconclusive.

Tests used:
[1] = target: D(1A) dopamine receptor (Homo sapiens) (UniProt P21728); assay: HTS Assay for Allosteric Agonists of the Human D1 Dopamine Receptor: Primary Screen for Potentiators (AID 488982)
Outline: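 Tetracycline-induced HEK293 T-REx cells force-coupled to calcium signalling were incubated overnight at 30 C and dye-loaded at room temperature. Calcium flux over 180 s after compound addition flagged agonists; a further 180 s read after EC20 dopamine flagged potentiators.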

[2] = Validation screen for small molecules that induce genotoxicity in human embryonic kidney (HEK293T) cells expressing luciferase-tagged ELG1 (AID 493106); note: potency is the fitted concentration of half-maximal effect
Outline: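 qHTS format; 2,000 HEK293T ELG1-luc cells/well; 23 nL compound via pin tool; 16 hr, 37 °C/5% CO2; ONE-Glo, 30 min RT; luminescence read.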

[3] = target: Thyrotropin-releasing hormone receptor (Homo sapiens) (UniProt P34981); assay: qHTS for Small Molecule Agonists and Allosteric Enhancers of Human TRH Receptor: Validation Screen for Agonists (AID 493127;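 active = calcium activation more than 3 SD above the typical response in the agonist read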;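 note: intracellular calcium rise by fluo-8 fluorescence before TRH EC20 addition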); details: TRH receptor agonist cell assay; at 2 µM; stronger effect = higher value
Outline: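 Read-out: intracellular calcium release measured kinetically by FDSS (fluo-8, ex 480/em 530 nm), 1 reading/s after a 10-cycle baseline. TRHR cells, 2000/well, cultured 18 h at 33.5C, dye-loaded at room temp. Compound-evoked positive calcium signal flags agonists.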

[4] = Nrf2 qHTS screen for inhibitors: Validation (AID 493153; active = well fitted inhibition curve with a large enough effect in the main read-out, with a control signal flat, not every such curve was filed as active; note: potency is the fitted concentration of half-maximal effect); details: Potency: luciferase luminescence; viability change: measured here: cytotoxicity max response
Outline: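 Concentration-response test in A549 ARE_Fluc reporter cells (5% FBS OPTI-MEM), compound exposure 18-24 h at 37°C, 5% CO2. Cell viability measured first by CellTiter-Fluor fluorescence; ARE-driven luciferase luminescence then measured as Nrf2 activity.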

[5] = qHTS for Inhibitors of Cell Surface uPA Generation: Validation Assay (AID 493164);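 note: RAW 264.7 macrophage cells exposed to compound for 18 h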
Outline: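 Compounds are titrated over seven points (2.45 nM–38.3 uM final) onto pre-plated RAW 264.7 cells and incubated for 18 h. Retained intracellular ATP, measured with ATP-Lite, indicates blocked lethal factor entry.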

[6] = target: Galactokinase (Homo sapiens) (UniProt P51570); assay: qHTS Validation Assay for Inhibitors of Human Galactokinase (GALK) (AID 493189)
Outline: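 5 nM GALK / 100 uM galactose / 35 uM ATP, 20 mM HEPES pH8.0, 5 mM MgCl2, 60 mM NaCl, 1 mM DTT, 0.01% BSA (final). RT 1 h; Kinase-Glo Plus luminescence.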

[7] = target: D(1A) dopamine receptor (Homo sapiens) (UniProt P21728); assay: HTS Assay for Allosteric Agonists of the Human D1 Dopamine Receptor: Primary Screen for Antagonists (AID 488983);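 note: calcium flux response to an EC80 dopamine challenge measured with no-wash dye; nearly all actives have a fitted effect of over 65% in size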; note: potency is the fitted concentration of half-maximal effect
Outline: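 Calcium flux readout, no-wash dye, inducible HEK293 T-REx D1 line (force-coupled). Compound added after 10 s baseline, 180 s kinetic read; then dopamine at EC80, further 180 s read.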

[8] = target: ATPase family AAA domain-containing protein 5 (Homo sapiens) (UniProt Q96QE3); assay: Validation screen for small molecules that inhibit ELG1-dependent DNA repair in human embryonic kidney (HEK293T) cells expressing luciferase-tagged ELG1 (AID 493107); note: nearly all actives have a fitted effect of over 70% in size; note: potency is the fitted concentration of half-maximal effect
Outline: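 ELG1-luciferase HEK293T reporter; 5-fluorouridine + compound/DMSO, 16 hr, 37 °C, 5% CO2; ONE-Glo 30 min RT; luminescence read, qHTS format.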

Chain of Thyrotropin-releasing hormone receptor (Homo sapiens) (P34981 whole entry, looked up): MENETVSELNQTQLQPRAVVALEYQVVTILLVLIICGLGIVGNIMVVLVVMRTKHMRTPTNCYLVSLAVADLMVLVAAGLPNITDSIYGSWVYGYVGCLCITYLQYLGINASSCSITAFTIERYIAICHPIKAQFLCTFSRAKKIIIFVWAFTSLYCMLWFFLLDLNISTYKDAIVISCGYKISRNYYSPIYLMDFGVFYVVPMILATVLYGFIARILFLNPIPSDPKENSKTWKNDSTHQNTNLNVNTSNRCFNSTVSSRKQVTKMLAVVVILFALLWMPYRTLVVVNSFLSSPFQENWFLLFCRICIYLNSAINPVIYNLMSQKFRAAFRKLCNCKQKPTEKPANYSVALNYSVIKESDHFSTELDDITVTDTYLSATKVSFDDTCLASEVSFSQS
Chain of Galactokinase (Homo sapiens) (P51570 whole entry, looked up): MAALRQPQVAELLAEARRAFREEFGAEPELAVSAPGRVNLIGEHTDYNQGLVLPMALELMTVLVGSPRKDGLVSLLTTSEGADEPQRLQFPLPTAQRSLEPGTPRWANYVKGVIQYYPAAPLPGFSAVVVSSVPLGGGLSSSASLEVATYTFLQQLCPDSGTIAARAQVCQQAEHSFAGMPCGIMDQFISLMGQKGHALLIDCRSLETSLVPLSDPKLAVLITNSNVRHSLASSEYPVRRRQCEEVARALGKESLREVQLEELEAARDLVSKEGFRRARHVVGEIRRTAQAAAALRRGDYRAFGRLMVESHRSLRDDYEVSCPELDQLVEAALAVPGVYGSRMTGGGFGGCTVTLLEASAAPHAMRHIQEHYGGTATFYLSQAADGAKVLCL
Chain of D(1A) dopamine receptor (Homo sapiens) (P21728 whole entry, looked up): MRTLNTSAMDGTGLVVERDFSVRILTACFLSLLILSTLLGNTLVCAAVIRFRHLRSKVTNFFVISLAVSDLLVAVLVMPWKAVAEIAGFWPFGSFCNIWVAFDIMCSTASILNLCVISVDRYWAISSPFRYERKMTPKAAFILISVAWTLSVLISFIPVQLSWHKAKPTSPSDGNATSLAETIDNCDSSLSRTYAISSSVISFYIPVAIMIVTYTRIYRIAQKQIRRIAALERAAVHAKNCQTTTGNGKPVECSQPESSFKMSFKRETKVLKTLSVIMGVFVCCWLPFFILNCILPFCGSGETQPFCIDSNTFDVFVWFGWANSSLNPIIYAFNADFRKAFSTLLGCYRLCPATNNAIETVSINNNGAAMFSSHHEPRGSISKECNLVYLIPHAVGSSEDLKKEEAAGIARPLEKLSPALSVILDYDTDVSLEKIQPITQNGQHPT
Chain of ATPase family AAA domain-containing protein 5 (Homo sapiens) (Q96QE3 whole entry, looked up, the tested form may be a part): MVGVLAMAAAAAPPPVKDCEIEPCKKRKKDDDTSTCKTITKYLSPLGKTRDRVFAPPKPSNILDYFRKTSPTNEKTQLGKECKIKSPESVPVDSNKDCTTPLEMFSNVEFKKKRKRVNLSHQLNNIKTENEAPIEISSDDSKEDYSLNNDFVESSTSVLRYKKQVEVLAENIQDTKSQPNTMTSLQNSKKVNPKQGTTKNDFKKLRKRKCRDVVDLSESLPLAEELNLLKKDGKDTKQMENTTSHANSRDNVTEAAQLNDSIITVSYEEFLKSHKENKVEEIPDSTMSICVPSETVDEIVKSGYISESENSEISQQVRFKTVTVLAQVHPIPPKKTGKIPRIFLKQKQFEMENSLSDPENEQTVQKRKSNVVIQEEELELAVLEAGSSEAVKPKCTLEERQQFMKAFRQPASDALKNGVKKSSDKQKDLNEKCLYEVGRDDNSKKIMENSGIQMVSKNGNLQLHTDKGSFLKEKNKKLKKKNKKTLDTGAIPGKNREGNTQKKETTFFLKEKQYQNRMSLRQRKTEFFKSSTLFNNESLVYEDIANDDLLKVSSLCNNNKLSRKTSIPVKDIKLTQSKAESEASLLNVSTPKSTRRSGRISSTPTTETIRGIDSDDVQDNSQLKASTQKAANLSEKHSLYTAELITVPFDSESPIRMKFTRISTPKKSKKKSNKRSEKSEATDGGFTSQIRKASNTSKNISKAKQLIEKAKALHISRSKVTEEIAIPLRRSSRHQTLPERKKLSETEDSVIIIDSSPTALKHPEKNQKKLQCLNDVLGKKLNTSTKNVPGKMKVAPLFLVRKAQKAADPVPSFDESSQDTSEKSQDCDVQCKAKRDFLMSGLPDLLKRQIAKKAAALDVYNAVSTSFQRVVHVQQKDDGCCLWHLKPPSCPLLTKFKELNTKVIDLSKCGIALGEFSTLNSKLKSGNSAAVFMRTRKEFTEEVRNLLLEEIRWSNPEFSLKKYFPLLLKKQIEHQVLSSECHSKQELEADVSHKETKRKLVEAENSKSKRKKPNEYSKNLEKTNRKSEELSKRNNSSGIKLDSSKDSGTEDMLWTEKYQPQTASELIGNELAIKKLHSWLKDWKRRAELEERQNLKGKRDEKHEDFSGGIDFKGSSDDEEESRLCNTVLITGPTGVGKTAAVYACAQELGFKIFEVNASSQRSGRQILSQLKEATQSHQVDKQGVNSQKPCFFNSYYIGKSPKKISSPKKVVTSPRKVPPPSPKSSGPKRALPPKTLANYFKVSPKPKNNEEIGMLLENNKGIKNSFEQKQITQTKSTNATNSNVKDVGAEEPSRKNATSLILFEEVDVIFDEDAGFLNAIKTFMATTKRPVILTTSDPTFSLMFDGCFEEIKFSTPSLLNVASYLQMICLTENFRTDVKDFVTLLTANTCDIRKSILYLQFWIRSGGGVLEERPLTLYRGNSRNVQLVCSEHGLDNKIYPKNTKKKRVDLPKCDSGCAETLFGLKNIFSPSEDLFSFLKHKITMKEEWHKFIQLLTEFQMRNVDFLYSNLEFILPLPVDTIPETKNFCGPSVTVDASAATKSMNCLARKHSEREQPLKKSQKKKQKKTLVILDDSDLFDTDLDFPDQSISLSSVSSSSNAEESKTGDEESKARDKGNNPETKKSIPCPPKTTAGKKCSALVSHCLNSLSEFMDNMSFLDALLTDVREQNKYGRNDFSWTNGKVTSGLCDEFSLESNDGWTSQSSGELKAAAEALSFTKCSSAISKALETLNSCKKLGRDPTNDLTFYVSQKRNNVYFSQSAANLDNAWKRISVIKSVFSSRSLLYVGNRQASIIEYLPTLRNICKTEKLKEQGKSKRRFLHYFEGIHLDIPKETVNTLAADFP

| SMILES | Potency [1] | Potency [2] | activation [3] | Potency [4] | viability change [4] | outcome [5] | Potency [6] | Potency [7] | Potency [8] |
| --- | --- | --- | --- | --- | --- | --- | --- | --- | --- |
| CNCC[C@H](Oc1ccc(C(F)(F)F)cc1)c1ccccc1 | inactive | inactive | 14.1% (inactive) | inactive | 1.58% | inactive | inactive |  |  |
| C=C[C@@H]1CN2CC[C@@H]1C[C@H]2[C@H](O)c1ccnc2ccc(OC)cc12 |  | inactive |  | inactive | -4.66% | inactive |  | inactive |  |
| CCOC(=O)N1CCN(/[N+]([O-])=N/Oc2ccc([N+](=O)[O-])cc2[N+](=O)[O-])CC1 | inactive | inactive |  |  |  | inactive |  |  |  |
| C=CC(N)CCC(=O)O (stereo not drawn) |  | inactive | -0.0625% (inactive) | inactive | 4.81% | inactive | inactive | inactive | inactive |
| c1ccc(-c2ccccn2)nc1 |  | inactive |  | inactive | -0.658% | inactive | inactive | inactive | inactive |
| O=Nc1ccc2oc(=O)ccc2c1 |  | inactive |  | inactive | 1.8% | inactive | inactive | inactive | inactive |
| Clc1ccc(N2CCN(Cc3c[nH]c4ncccc34)CC2)cc1 | inactive | inactive |  |  |  | inactive | inactive |  | inactive |
| Cn1cc(C2=C(c3ccc(Cl)cc3Cl)C(=O)NC2=O)c2ccccc21 |  | inactive | 29.6% (inactive) | inactive | -10.9% | inactive | inactive | inactive |  |
| COc1cc(C(O)CO)ccc1OS(=O)(=O)O (stereo not drawn) |  | inactive | -2.69% (inactive) | inactive | -9.03% | inactive | inactive | inactive | inactive |
| O=C(O)[C@@H]1C[C@H](C(=O)O)N1 |  | inactive | -0.25% (inactive) | inactive | 12.1% | inactive | inactive | inactive |  |
| N#C/C(=C\c1ccc(O)c(O)c1)C(=O)NCCCc1ccccc1 | inactive | inactive | 0.625% (inactive) | inactive | -10.3% | inactive | inactive |  |  |
| O=C1O/C(=C/Br)CCC1c1cccc2ccccc12 (stereo not drawn) |  | inactive | -3.56% (inactive) |  |  | inactive | inactive | inactive | 18.3 µM (active) |
| NC[C@@H]1O[C@H](C23CC4CC(CC(C4)C2)C3)Cc2c1ccc(O)c2O | inactive | inactive | 8.12% (inactive) | inactive | 3.16% | inactive | inactive |  |  |
| CN1C2CC(OC(=O)[C@H](CO)c3ccccc3)CC1C1OC12 (stereo partly drawn) |  | inactive |  |  |  | inactive |  | inactive | inactive |
| Cc1cc2c(cc1Cl)N(C(=O)Nc1ccc(Oc3cccnc3C)nc1)CC2 |  | inactive |  | 7.31 µM (active) | -19.7% |  |  | 14.1 µM (active) |  |
| CC(C)CC(NP(=O)(O)O[C@@H]1O[C@@H](C)[C@H](O)[C@@H](O)[C@H]1O)C(=O)NC(Cc1c[nH]c2ccccc12)C(=O)O (stereo partly drawn) |  | inactive |  | inactive | -0.0491% | inactive |  | inactive | inactive |
| O=C1/C(=C/c2ccsc2)CC/C1=C\c1cccs1 |  | 23.1 µM (active) |  | inactive | -8.76% | inactive |  | inactive |  |
| Nc1nc(Cl)nc2c1ncn2[C@@H]1O[C@H](CO)[C@@H](O)[C@H]1O |  | inactive |  | inactive | -2.02% | inactive |  | inactive | inactive |
| C[N+]1(C)CCC(OC(=O)C(c2ccccc2)c2ccccc2)CC1 |  | inactive |  | inactive | 1.14% | inactive |  | inactive |  |
| NC(=O)C(=O)O |  | inactive | 1% (inactive) | inactive | 4.28% | inactive | inactive | inactive |  |
| Oc1cc(O)cc(/C=C/c2ccc(O)c(O)c2)c1 |  | 3.66 µM (active) | 0.938% (inactive) |  |  | inactive | inactive | inactive |  |
| COc1cc(SC)ccc1C(=O)N1CCC(Cc2ccccc2)CC1 |  | inactive |  | inactive | 1.59% | inactive |  | inactive |  |
| CN1CCC[C@H]1c1cccnc1 |  | inactive | 0.5% (inactive) | inactive | -3.72% | inactive | inactive | inactive | inactive |
| CC[C@@H](C)[C@H]1O[C@]2(CC[C@H]1C)C[C@@H]1C[C@@H](CC=C(C)[C@@H](O[C@H]3C[C@H](OC)[C@@H](O[C@H]4C[C@H](OC)[C@@H](O)[C@H](C)O4)[C@H](C)O3)[C@@H](C)C=CC=C3CO[C@@H]4[C@H](O)C(C)=C[C@@H](C(=O)O1)[C@]34O)O2 |  | inactive |  |  |  | inactive |  | inactive |  |
| NC[C@H]1O[C@@H](n2cnc3c(N)ncnc32)[C@H](O)[C@@H]1O |  | inactive |  | inactive | 9.27% | inactive |  | inactive | inactive |
